Assay results reported in PubChem BioAssay (NCI).
Compounds without any hit were thinned out: in the full panel of roughly 83,000, 20% have a hit.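 The endpoint reported here, percent growth, reads 100 for growth as untreated, 0 for no net growth and -100 for all cells dead.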 Values without a mark were called inactive. Active and inactive are the calls of the source. How the source made its calls: active means growth percent below 10; inactive means the rest.

Each compound was assayed on SF-539 CNS (assay: NCI-60 one-dose screen, 48 h (100 = growth as untreated, 0 = no growth, -100 = all killed)). Conditions: 10 µM unless noted.
For `O=C(CCl)c1ccc([N+](=O)[O-])o1`, the growth was 2.78% (active). In the case of `CCCCCSC1C2C(=O)C(Br)=CC13CCNc1c(O)c4c5c(c13)=[N+]2CCC=5C=N4` (centres undefined), the growth is reported as -79.6% (active). `COc1ccc(C/C(C)=C(\c2ccc(OCCN3CCOCC3)cc2)c2ccc(OC(=O)Cc3ccccc3)cc2)cc1` was tested, and the growth was -85.4% (active). In the case of `Cn1cc(-c2csc(-c3cn(CCCCN4CCCCC4)c4ccc(F)cc34)n2)c2cccnc21`, the growth is reported as 75.3%. `COc1ccc2c(c1)c(-c1nc(-c3cn(C)c4ncccc34)cs1)cn2CCCCN1CCCCC1` was tested, and the growth was -80.2% (active). Compound `C[n+]1c(/C=C/c2ccc(N(CCCl)CCCl)cc2)sc2ccccc21` has a growth of 45.4%. For `C=CC[Se]C(=O)c1ccccc1OC(C)=O`, the growth was -82.4% (active). `CC(=O)OC1CCC2C3CCC4=C/C(=N/OC(=O)c5ccc(N(CCCl)CCCl)cc5)CCC4(C)C3CC(C)C12` (centres undefined) was tested, and the growth was 75.6%. `CCCCCCCC[n+]1ccc2ccccc2c1` showed a growth of 62.6%. For `Cn1cccc1C1CC(=O)N(CCC[Se]C#N)C1=O` (centres undefined), the growth was -81.2% (active). `C[Se]C(=O)c1ccccc1OC(C)=O` gave a growth of 50.3%. `O=C1Nc2ccccc2C2c3cccn3-c3ccccc3CN12` (centres undefined) gave a growth of 55.1%. For `CCOC(=O)[C@@H](C)C[C@H](Cc1ccccc1)NC(=O)c1csc([C@@H](C[C@H](C(C)C)N(C)C(=O)[C@H](CCC(C)C)NC(=O)[C@H]2CCCCN2C)OC(C)=O)n1`, the growth was -10.2% (active). In the case of `COC(=O)[C@H](C[C@H](Cc1ccccc1)NC(=O)c1csc([C@@H](C[C@H](C(C)C)N(C)C(=O)[C@@H](NC(=O)[C@H]2CCCCN2C)C(C)C)OC(C)=O)n1)NC(=O)OCc1ccccc1`, the growth is reported as -21.7% [8.5 µM] (active).
